Measurements reported in ChEMBL document CHEMBL4513146, “CO-ADD screening of Karazin Kharkiv National University (Ukraine) compounds”.
Entries with a potency or affinity are not part of this list.

These compounds were tested on Klebsiella pneumoniae. Details: Concentration 32 ug.mL-1;; ASSAY_TEST Inhibition of Bacterial Growth; detection method Absorption (OD600); MEDIA CAMHB; plate type 384well; NBS; CORNING #3640; time 18 hr.
In the case of O=C(Cn1nc2ccc(SCc3ccc(Cl)cc3)nn2c1=O)Nc1ccccc1C(F)(F)F, the Inhibition was 7.36%. COC(=O)c1sccc1NC(=O)Cn1nc2c(Oc3ccc(C)cc3)nc3ccccc3n2c1=O gave an Inhibition of 13.09%. In the case of COC(=O)c1ccc(NC(=O)CSc2nc3ccccc3n3c(C(C)C)nnc23)cc1, the Inhibition was 12.96%. Work on CCc1ccccc1Sc1nccn2c(=O)n(CC(=O)Nc3cc(C)ccc3C)nc12 yielded an Inhibition of 13.72%. Compound COc1ccc(-c2cc3c4nn(CC(=O)Nc5cc(C)ccc5C)c(=O)n4ccn3n2)cc1 has an Inhibition of 11.61%. With O=C(Cn1nc2ccc(Sc3cccc(F)c3)nn2c1=O)NCc1ccc(C(F)(F)F)cc1 the Inhibition was 8.35%. O=c1c2nn(Cc3ccc(F)cc3)c(=O)n2ccn1-c1ccccc1 was tested, and the Inhibition was 9.86%. For CC(=O)c1ccc(NC(=O)Cn2nc3c(SC4CCCCC4)nccn3c2=O)cc1, the Inhibition was 4.71%. In the case of CCCCn1c(=O)c2sccc2n2c(=O)n(CC(=O)N3CCC(Cc4ccccc4)CC3)nc12, the Inhibition was 0.07%. Cc1nnc2c(S(=O)(=O)N(Cc3ccccc3F)c3cc(F)cc(F)c3)cccn12 showed an Inhibition of 1.21%. With CC(C)c1ccc(N(Cc2cccc(Cl)c2)S(=O)(=O)c2cccn3cnnc23)cc1 the Inhibition was -3.32%. Work on CC(C)c1ccc(N(Cc2ccccc2F)S(=O)(=O)c2cccn3cnnc23)cc1 yielded an Inhibition of 6.21%. For O=C(Cn1nc2c(Sc3cccc(F)c3)nccn2c1=O)N1CCN(c2ccccc2)CC1, the Inhibition was 4.19%. COc1cccc(Sc2nc3ccccc3n3c(=O)n(CC(=O)N4CCCc5ccccc54)nc23)c1 showed an Inhibition of 2.78%.
